This is part of a sample that, as a whole, favours compounds with a hit. Of some 83,000 tested, about 20% had one in any assay.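 Each cell line was grown in a 96-well plate and treated with one concentration of compound for 48 hours. Values below 10 were considered active.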 Unmarked numbers belong to inactive results. Active and inactive are the calls of the source.

The assay has as its system MDA-MB-468 breast. Nature of the assay: NCI-60 one-dose screen, 48 h (100 = growth as untreated, 0 = no growth, -100 = all killed). The settings on record: 10 µM unless noted.
Turning to `Nc1c(Br)cc2c3c(cccc13)-c1ccccc1-2`, the growth is 3.54% (active).

For `O=C([O][Hg][CH2]C1OCCOC1[CH2][Hg][O]C(=O)c1ccccc1)c1ccccc1` (stereo not given), the growth is -81.5% (active).

`CC[CH2][Pb]([CH2]CC)([CH2]CC)[O]C(=O)C(F)(F)F`: the growth is -90.1% (active).

`COc1ccc(C(=O)c2cc(OC)c(OC)c(OC)c2)cc1OC(C)=O`: the growth is 43.1%.

Take `CCn1nccc1NC(=O)C(=O)c1cn(Cc2ccc(F)cc2)c2cccc(OC)c12`: the growth was 102%.

On to `COc1ccc(C(O)(C(=O)O)c2ccc(OC)cc2)cc1`, for which the growth is 104%.

For `COc1ccc(/C=C/c2cc(OC)c(OC)c(OC)c2)cc1NC(=O)/C=C/c1ccc(F)cc1`, the growth was 13.3%.

In the case of `O=[N+]([O-])c1ccc([Se]C2CCCCC2Cl)c([N+](=O)[O-])c1` (stereo not given), the growth is 90.5%.

`COC(=O)[C@@]1(O)C[C@H]2O[C@]1(C)n1c3ccccc3c3c4c(c5c6ccccc6n2c5c31)C(=O)NC4`: the growth is -72.4% (active).

On to `C/C(=C\c1ccn(-c2ccccc2N)n1)[C@@H]1C[C@@H]2O[C@]2(C)CCC[C@H](C)[C@H](O)[C@@H](C)C(=O)C(C)(C)[C@@H](O)CC(=O)O1`, for which the growth is 0% (active).

In the case of `NCCc1ccc(OCc2ccccc2)c(OCc2ccccc2)c1`, the growth was 48.5%.

As to `O=S(OO)c1cc(Cl)c(O)c(Cl)c1` (stereo not given), the growth is 112%.

Regarding `N#CCCc1ccccc1`, the growth was 101%.

As for `COC(=O)[C@@H](NC(=O)c1cn(CCC2CCCCC2)c2ccccc12)C(C)(C)C`, the growth is 82.3%.

As for `CCN(CC)CCOC(=O)C(OC(C)C)(c1ccccc1)c1ccccc1`, the growth is 95.1%.

For the origin of these results see PubChem BioAssay (NCI).
